Activity calls are given as the source filed them. Rule for the calls: active = hit-call score of the fitted dose curve at least 0.9, where 1 is the maximum; inactive = score below 0.9.
Columns and labels:
Conditions in all cases: mRNA level, 48 h; actives raise or lower the signal
[1] = read-out: Insulin-like growth factor-binding protein 1 (IGFBP1), IGFBP1 (gene 3484); test: LTEA_HepaRG_IGFBP1: Life Technologies and Expression Analysis (LTEA) Assay for Insulin-like growth factor-binding protein 1 (IGFBP1) using HepaRG (AID 2283508)
Procedure, shortened: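 Thawed HepaRG cells are plated for 48 h, switched to serum-free induction medium, then dosed in duplicate for another 48 h (100 uM top, half-log steps). Lysates in RLT go to qRT-PCR, and gain or loss of signal is fitted relative to vehicle.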

[2] = read-out: Interleukin 6 (IL6), IL6 (gene 3569); test: LTEA_HepaRG_IL6: Life Technologies and Expression Analysis (LTEA) Assay for Interleukin 6 (IL6) using HepaRG (AID 2283509)
Procedure, shortened: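 HepaRG, ~100,000 cells/well, 48 h pre-culture; serum-free induction medium; cmpd 8-pt half-log from 100 uM, 0.5% DMSO, duplicate, 48 h. Lysis in RLT, TaqMan qRT-PCR; gain or loss vs DMSO.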

[3] = read-out: Interleukin 6 Receptor (IL6R), IL6R (gene 3570); test: LTEA_HepaRG_IL6R: Life Technologies and Expression Analysis (LTEA) Assay for Interleukin 6 Receptor (IL6R) using HepaRG (AID 2283510);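 for AC50: TaqMan qRT-PCR signal normalized to ACTB GAPDH and POLR2A housekeeping genes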
Procedure, shortened: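 Differentiated human HepaRG cells, plated 48 h then switched to serum-free induction medium, were dosed in duplicate for 48 h at eight half-log concentrations up to 100 uM in 0.5% DMSO. IL6R mRNA quantified by qRT-PCR, normalized to ACTB/GAPDH/POLR2A; bidirectional fit versus DMSO.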

[4] = read-out: Potassium channel subfamily K member 1 (KCNK1), KCNK1 (gene 3775); test: LTEA_HepaRG_KCNK1: Life Technologies and Expression Analysis (LTEA) Assay for Potassium channel subfamily K member 1 (KCNK1) using HepaRG (AID 2283511)
Procedure, shortened: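 Gain or loss of KCNK1 mRNA is the read-out, quantified by qRT-PCR against three housekeeping genes after 48 h chemical treatment of human HepaRG liver cells. Concentrations ran from 100 uM downward in half-log steps, vehicle 0.5% DMSO.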

[5] = read-out: Keratin 19 (KRT19), KRT19 (gene 3880); test: LTEA_HepaRG_KRT19: Life Technologies and Expression Analysis (LTEA) Assay for Keratin 19 (KRT19) using HepaRG (AID 2283512)
Procedure, shortened: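 KRT19 transcript levels, measured by Fluidigm qRT-PCR against three housekeeping genes, are fitted for gain or loss of signal relative to DMSO. Human HepaRG cells receive test chemicals (top 100 uM, half-log steps, 0.5% DMSO) for 48 hours.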

[6] = read-out: JUN Transcription Factor, JUN (gene 3725); test: LTEA_HepaRG_JUN: Life Technologies and Expression Analysis (LTEA) Assay for JUN Transcription Factor using HepaRG (AID 2283513)
Procedure, shortened: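 Differentiated HepaRG cells were exposed to chemicals for 48 h in serum-free induction medium, 8 concentrations from 100 uM in half-log steps, 0.5% DMSO vehicle, in duplicate. JUN mRNA was quantified by TaqMan qRT-PCR, normalized to ACTB, GAPDH, POLR2A.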

[7] = read-out: Lipase C (LIPC), LIPC (gene 3990); test: LTEA_HepaRG_LIPC: Life Technologies and Expression Analysis (LTEA) Assay for Lipase C (LIPC) using HepaRG (AID 2283514)
Procedure, shortened: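 Read-out is LIPC transcript level by TaqMan qRT-PCR, normalized to three housekeeping genes, after 48 h chemical treatment of human HepaRG liver cells. Curves span eight concentrations topping at 100 uM; activity in either direction scored relative to 0.5% DMSO.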

[8] = read-out: Lipoprotein lipase (LPL), LPL (gene 4023); test: LTEA_HepaRG_LPL: Life Technologies and Expression Analysis (LTEA) Assay for Lipoprotein lipase (LPL) using HepaRG (AID 2283515)
Procedure, shortened: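 Read-out is LPL transcript level by qRT-PCR, normalized to three housekeeping genes and fitted bidirectionally against the DMSO control. Human HepaRG cells received chemicals for 48 h at up to 100 uM.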

[9] = read-out: MicroRNA 122 (MIR122), gene 406906; test: LTEA_HepaRG_MIR122: Life Technologies and Expression Analysis (LTEA) Assay for MicroRNA 122 (MIR122) using HepaRG (AID 2283516); note: the transcript read is the microRNA miR-122
Procedure, shortened: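 Differentiated human HepaRG cells were exposed 48 h in serum-free induction medium to eight half-log concentrations (top 100 uM, 0.5% DMSO). Transcript level was measured by TaqMan qRT-PCR, normalized to ACTB, GAPDH and POLR2A, and fitted bidirectionally versus DMSO.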

[10] = read-out: matrix metalloproteinase-10 (MMP10), MMP10 (gene 4319); test: LTEA_HepaRG_MMP10: Life Technologies and Expression Analysis (LTEA) Assay for matrix metalloproteinase-10 (MMP10) using HepaRG (AID 2283517)
Procedure, shortened: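 Gain or loss of MMP10 mRNA is fitted relative to the 0.5% DMSO vehicle. The human hepatic line HepaRG receives a 48-hour serum-free exposure, in duplicate, with a maximum concentration of 100 uM.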

MYC, MYC (gene 4609) = test: LTEA_HepaRG_MYC: Life Technologies and Expression Analysis (LTEA) Assay for MYC using HepaRG (AID 2283518)
Procedure, shortened: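 HepaRG, ~100,000 cells/well, collagen I; 48 h plating; serum-free induction medium; 48 h dosing, duplicate, 100 uM top, half-log, 0.5% DMSO; total RNA → qRT-PCR MYC; gain/loss fit vs DMSO.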

[11] = read-out: Paternally Expressed 10 (PEG10), PEG10 (gene 23089); test: LTEA_HepaRG_PEG10: Life Technologies and Expression Analysis (LTEA) Assay for Paternally Expressed 10 (PEG10) using HepaRG (AID 2283520)
Procedure, shortened: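 Differentiated HepaRG cells, plated 48 h then switched to serum-free induction medium, were exposed in duplicate for 48 h to eight half-log concentrations topping at 100 uM in 0.5% DMSO. PEG10 mRNA was quantified by TaqMan qRT-PCR, normalised to ACTB, GAPDH and POLR2A.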

[12] = read-out: Protein phosphatase 2A (PPP2R4), PTPA (gene 5524); test: LTEA_HepaRG_PPP2R4: Life Technologies and Expression Analysis (LTEA) Assay for Protein phosphatase 2A (PPP2R4) using HepaRG (AID 2283522)
Procedure, shortened: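 Differentiated HepaRG cells in serum-free induction medium were exposed in duplicate for 48 h to eight concentrations, top 100 uM with half-log dilutions, in 0.5% DMSO. PPP2R4 mRNA was quantified by TaqMan qRT-PCR, normalized to ACTB, GAPDH and POLR2A.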

[13] = read-out: Phosphatase and tensin (PTEN), PTEN (gene 5728); test: LTEA_HepaRG_PTEN: Life Technologies and Expression Analysis (LTEA) Assay for Phosphatase and tensin (PTEN) using HepaRG (AID 2283523)
Procedure, shortened: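 Read-out is PTEN transcript level by multiplexed TaqMan qRT-PCR after 48 h chemical treatment of human HepaRG cultures in serum-free induction medium. Concentrations spanned 100 uM downward in half-log steps, 0.5% DMSO throughout; activity fitted in both directions against vehicle.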

[14] = read-out: solute carrier (SLC22A1), SLC22A1 (gene 6580); test: LTEA_HepaRG_SLC22A1: Life Technologies and Expression Analysis (LTEA) Assay for solute carrier (SLC22A1) using HepaRG (AID 2283524)
Procedure, shortened: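 HepaRG (human liver line), 48 h dosing in serum-free induction medium; 8 conc., half-log down from 100 uM, 0.5% DMSO vehicle, duplicates. Endpoint: SLC22A1 mRNA, qRT-PCR, housekeeping-normalized; gain/loss fit vs DMSO.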

[15] = read-out: Pyruvate Dehydrogenase Kinase 4 (PDK4), PDK4 (gene 5166); test: LTEA_HepaRG_PDK4: Life Technologies and Expression Analysis (LTEA) Assay for Pyruvate Dehydrogenase Kinase 4 (PDK4) using HepaRG (AID 2283525)
Procedure, shortened: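 In this multiplexed human HepaRG expression assay, cells are treated 48 h with test chemicals across an eight-point range starting at 100 uM. PDK4 mRNA changes, normalized to ACTB/GAPDH/POLR2A, are fitted in both directions relative to vehicle.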

[16] = read-out: NAD(P)H dehydrogenase [quinone] 1 (NQO1), NQO1 (gene 1728); test: LTEA_HepaRG_NQO1: Life Technologies and Expression Analysis (LTEA) Assay for NAD(P)H dehydrogenase [quinone] 1 (NQO1) using HepaRG (AID 2283526)
Procedure, shortened: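 Differentiated HepaRG cells, plated 48 h and then switched to serum-free induction medium, were exposed in duplicate for 48 h to 8-point half-log concentrations up to 100 uM in 0.5% DMSO. mRNA measured by qRT-PCR, normalized to ACTB, GAPDH, POLR2A; bidirectional fit versus DMSO.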

[17] = read-out: Nuclear factor erythroid 2-related factor 2 (Homo sapiens) (UniProt Q16236); test: LTEA_HepaRG_NFE2L2: Life Technologies and Expression Analysis (LTEA) Assay for Nuclear factor erythroid 2-related factor 2 (NFE2L2) Transcription Factor using HepaRG (AID 2283527)
Procedure, shortened: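 Transcript level of NFE2L2 is the read-out, measured by microfluidic TaqMan qRT-PCR and normalized to three housekeeping genes. Human HepaRG cultures received test chemical for 48 h at up to 100 uM in half-log steps. Gain or loss of signal is fitted relative to 0.5% DMSO.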

[18] = read-out: matrix metalloproteinase-3 (MMP3), MMP3 (gene 4314); test: LTEA_HepaRG_MMP3: Life Technologies and Expression Analysis (LTEA) Assay for matrix metalloproteinase-3 (MMP3) using HepaRG (AID 2283519)
Procedure, shortened: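 HepaRG, human; 48 h dosing, 8 conc. (max 100 uM, half-log), duplicate, 0.5% DMSO. Readout: MMP3 transcript by Fluidigm TaqMan qRT-PCR, ACTB/GAPDH/POLR2A-normalised. Gain or loss fitted vs DMSO.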

Measured: AC50

Chain of Nuclear factor erythroid 2-related factor 2 (Homo sapiens) (Q16236 whole entry, looked up): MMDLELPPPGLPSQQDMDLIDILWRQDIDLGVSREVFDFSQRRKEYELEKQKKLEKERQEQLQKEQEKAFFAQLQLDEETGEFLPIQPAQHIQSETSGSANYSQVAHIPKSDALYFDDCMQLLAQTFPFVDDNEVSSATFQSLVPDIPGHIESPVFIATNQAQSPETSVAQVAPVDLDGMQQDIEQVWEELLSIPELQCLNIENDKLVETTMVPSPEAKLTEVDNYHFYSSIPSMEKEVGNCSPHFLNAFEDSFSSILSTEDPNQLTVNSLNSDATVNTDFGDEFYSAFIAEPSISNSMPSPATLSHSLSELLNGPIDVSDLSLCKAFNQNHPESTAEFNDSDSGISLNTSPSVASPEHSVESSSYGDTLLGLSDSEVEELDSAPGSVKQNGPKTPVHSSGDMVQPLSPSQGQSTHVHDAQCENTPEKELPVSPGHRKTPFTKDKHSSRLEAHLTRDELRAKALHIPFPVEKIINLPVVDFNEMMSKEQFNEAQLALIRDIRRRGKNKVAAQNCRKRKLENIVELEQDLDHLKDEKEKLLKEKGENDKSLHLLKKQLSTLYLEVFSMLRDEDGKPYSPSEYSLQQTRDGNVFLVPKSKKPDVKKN

O=C(O)Cc1cc(I)c(Oc2cc(I)c(O)c(I)c2)c(I)c1
active: [1] 55.7 µM | [2] 54 µM | [3] 55 µM | [4] 53.9 µM | [5] 0.0526 µM | [6] 52.3 µM | [7] 52.2 µM | [8] 60.6 µM | [9] 58.6 µM | [10] 51.5 µM | MYC, MYC (gene 4609) 52 µM | [11] 0.228 µM | [12] 54.9 µM | [13] 59.9 µM | [14] 53.1 µM | [15] 49.6 µM | [16] 33.5 µM | [17] 54.9 µM

COc1ccc([N+](=O)[O-])cc1N
not listed: [18]
inactive: all other assays above

COCC(C)O (centres undefined)
not listed: [18]
inactive: all other assays above

CC(=O)NC1(c2cccc(F)c2)CCN(CC[C@@]2(c3ccc(Cl)c(Cl)c3)CN(c3ccccc3)C(=O)CO2)CC1
active: [1] 41.5 µM | [2] 76.2 µM | [3] 77.5 µM | [6] 62.1 µM | [8] 23.1 µM | [10] 71 µM | [13] 65.3 µM | [14] 77.2 µM | [17] 76.3 µM
not listed: [18]
inactive: all other assays above

CC[C@H](C)[C@@H](C(=O)O)n1sc2ccccc2c1=O
not listed: [18]
inactive: all other assays above

CC#C[C@]1(O)CC[C@H]2[C@@H]3CCC4=CC(=O)CCC4=C3[C@@H](c3ccc(N(C)C)cc3)C[C@@]21C
active: [1] 23.6 µM | [2] 37.4 µM | [3] 12.9 µM | [4] 69 µM | [6] 33.7 µM | [7] 67.2 µM | [8] 76.2 µM | [9] 50 µM | [10] 33.5 µM | MYC, MYC (gene 4609) 50 µM | [12] 13.8 µM | [14] 25.2 µM | [15] 0.504 µM | [17] 50 µM
inactive: [5] | [11] | [13] | [16]

O=c1c(-c2ccc(O)cc2)coc2cc(O)ccc12
not listed: [18]
inactive: all other assays above

CC(C)(C)c1cc(C(C)(C)C)c(O)c(C(C)(C)C)c1
active: [15] 23.5 µM
not listed: [6]
inactive: all other assays above
